Experimental data reported in PubChem BioAssay (NCATS).
Results filed as inconclusive are left out. Activity calls are given as the source filed them. Unless noted, calls come from the whole dose curve; as a rule, active = well fitted curve in the direction sought with a large enough effect; inconclusive = small, poorly fitted or top-dose-only effect, or another doubt; inactive = no such curve, though single readings can be large; an effect the other way counts as inactive or inconclusive.

How the values were obtained:
[1] = target: Cytochrome P450 3A4 (Homo sapiens) (UniProt P08684); test: qHTS Assay for Inhibitors and Substrates of Cytochrome P450 3A4 (AID 884); settings: recombinant CYP3A4, Luciferin-PPXE luminescence; series mostly up to 57.1 µM; note: nearly all actives have a fitted effect of over 50% in size; note: potency is the fitted concentration of half-maximal effect; for activity change, negative = inhibition: % is set by controls: 0 for no effect and ±100 for the full control effect
Sequence of Cytochrome P450 3A4 (Homo sapiens) (P08684 whole entry, looked up): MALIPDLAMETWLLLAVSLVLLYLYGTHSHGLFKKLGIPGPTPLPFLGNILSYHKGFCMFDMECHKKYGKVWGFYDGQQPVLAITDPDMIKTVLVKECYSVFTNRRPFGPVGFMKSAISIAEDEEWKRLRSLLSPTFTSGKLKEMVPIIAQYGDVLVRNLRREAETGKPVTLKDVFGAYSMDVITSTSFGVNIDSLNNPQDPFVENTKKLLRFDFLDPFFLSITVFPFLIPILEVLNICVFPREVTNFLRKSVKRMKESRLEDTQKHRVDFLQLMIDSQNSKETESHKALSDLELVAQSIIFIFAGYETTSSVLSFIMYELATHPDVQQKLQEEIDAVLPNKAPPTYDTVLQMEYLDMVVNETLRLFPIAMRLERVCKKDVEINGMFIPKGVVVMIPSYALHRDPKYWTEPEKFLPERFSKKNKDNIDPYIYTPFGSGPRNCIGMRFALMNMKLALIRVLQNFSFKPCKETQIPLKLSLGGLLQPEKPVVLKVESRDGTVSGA
Summary of the method: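 20 nM human CYP3A4 with 25 uM Luciferin-PPXE (at KM) in 200 mM KPO4, preincubated 10 min with compound; NADPH regeneration started a 60 min RT reaction. Luciferin detected by luminescence, normalized to 57 uM ketoconazole as full inhibition.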

[2] = qHTS Assay for Lipid Storage Modulators (AID 1519; calls by dose curve; for activity change, negative = inhibition: % is set by controls: 0 for no effect and ±100 for the full control effect); settings: Drosophila S3 cells, BODIPY lipid droplet/cell ratio, laser cytometry, cells loaded with oleic acid; for activity change, negative = inhibition: at 57.5 µM (top of the series)
Summary of the method: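 Cells seeded at 5,000 per well were treated with compounds over a concentration series and loaded with oleic acid (400 uM, as added). Lipid droplet fluorescence (488 nm excitation, 500-530 nm channel) was read by laser-scanning cytometry and normalized to 20 uM Triacsin C.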

[3] = target: DNA dC->dU-editing enzyme APOBEC-3G (Homo sapiens) (UniProt Q9HC16); test: qHTS for inhibitors of Vif-A3G interactions: Validation (AID 588379); settings: Vif-A3G protein interaction assay; series mostly up to 46.1 µM; note: 0% is about no effect
Sequence of DNA dC->dU-editing enzyme APOBEC-3G (Homo sapiens) (Q9HC16 whole entry, looked up): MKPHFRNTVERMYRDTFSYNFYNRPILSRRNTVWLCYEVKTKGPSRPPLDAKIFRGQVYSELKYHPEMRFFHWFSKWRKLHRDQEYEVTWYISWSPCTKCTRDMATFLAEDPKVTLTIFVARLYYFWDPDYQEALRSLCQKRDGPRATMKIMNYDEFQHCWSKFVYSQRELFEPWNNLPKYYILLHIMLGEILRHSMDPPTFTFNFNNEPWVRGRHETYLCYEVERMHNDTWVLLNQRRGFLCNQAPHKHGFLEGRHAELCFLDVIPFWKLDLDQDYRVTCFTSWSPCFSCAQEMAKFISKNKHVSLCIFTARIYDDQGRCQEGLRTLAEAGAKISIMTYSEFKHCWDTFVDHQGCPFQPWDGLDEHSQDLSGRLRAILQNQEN
Summary of the method: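 HeLa cells stably expressing Vif and A3G-eYFP, 700 cells/well, incubated overnight at 37 deg C, then exposed to compound overnight at 37 deg C. Inhibition of Vif-mediated degradation read as increased yellow fluorescence (Ex 488/Em 500-530) by laser-scanning cytometry.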

[4] = target: Rap guanine nucleotide exchange factor 3 (Homo sapiens) (UniProt O95398); test: Confirmatory qHTS for antagonist of cAMP-regulated guanine nucleotide exchange factor 3 (EPAC1) (AID 1645880); settings: EPAC1 Rap1B-BODIPY-GDP exchange, fluorescence; series mostly up to 115 µM; note: nearly all actives have a fitted effect of over 55% in size; note: potency is the fitted concentration of half-maximal effect
Sequence of Rap guanine nucleotide exchange factor 3 (Homo sapiens) (O95398 whole entry, looked up): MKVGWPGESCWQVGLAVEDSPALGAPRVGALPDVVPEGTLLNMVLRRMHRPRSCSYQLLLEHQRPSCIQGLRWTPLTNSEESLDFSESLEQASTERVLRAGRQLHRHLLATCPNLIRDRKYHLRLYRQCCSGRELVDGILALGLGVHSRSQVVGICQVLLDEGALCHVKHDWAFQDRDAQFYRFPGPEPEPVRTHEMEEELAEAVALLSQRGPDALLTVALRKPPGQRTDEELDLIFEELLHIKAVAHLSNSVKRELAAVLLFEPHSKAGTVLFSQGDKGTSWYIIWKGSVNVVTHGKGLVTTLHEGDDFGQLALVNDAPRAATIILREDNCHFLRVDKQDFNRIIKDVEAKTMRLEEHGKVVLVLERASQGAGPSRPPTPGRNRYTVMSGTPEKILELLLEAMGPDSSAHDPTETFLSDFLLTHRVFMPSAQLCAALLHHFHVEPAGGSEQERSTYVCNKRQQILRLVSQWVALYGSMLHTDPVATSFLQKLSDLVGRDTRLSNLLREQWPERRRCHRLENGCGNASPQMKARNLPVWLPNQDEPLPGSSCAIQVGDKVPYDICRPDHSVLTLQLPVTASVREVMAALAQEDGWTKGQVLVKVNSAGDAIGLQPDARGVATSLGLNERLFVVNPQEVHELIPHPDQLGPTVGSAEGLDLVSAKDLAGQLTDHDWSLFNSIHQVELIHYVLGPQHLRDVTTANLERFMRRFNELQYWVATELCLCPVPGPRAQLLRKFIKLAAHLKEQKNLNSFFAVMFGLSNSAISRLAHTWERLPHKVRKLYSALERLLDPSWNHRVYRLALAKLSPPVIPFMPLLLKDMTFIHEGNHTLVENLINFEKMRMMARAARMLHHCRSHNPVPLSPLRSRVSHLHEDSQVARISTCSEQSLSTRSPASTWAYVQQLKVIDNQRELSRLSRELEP
Summary of the method: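 Nucleotide exchange uses 100 nM EPAC1, 250 nM RAP1B-BODIPY-GDP and 50 uM GDP, with compounds in a concentration-titration series. After 5 min at room temperature, fluorescence (480 nm ex/540 nm em) is read every 5 min for 30 min. Data are normalized to control ATA and DMSO.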

[5] = target: Rap guanine nucleotide exchange factor 3 (Homo sapiens) (UniProt O95398); test: Confirmatory qHTS for agonist of cAMP-regulated guanine nucleotide exchange factor 3 (EPAC1) (AID 1645881); settings: EPAC1 Rap1B BODIPY-GDP exchange fluorescence; series mostly up to 154 µM;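 note: EPAC1 catalysed release of BODIPY-GDP from Rap1B seen as fluorescence loss; 100% = effect of cAMP agonist control; nearly all actives have a fitted effect of over 75% in size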
[6] = target: Rap guanine nucleotide exchange factor 4 (Homo sapiens) (UniProt Q8WZA2); test: Confirmatory qHTS for agonist of cAMP-regulated guanine nucleotide exchange factor 4 (EPAC2) (AID 1645884); settings: EPAC2 GEF activity, Rap1B-BODIPY-GDP fluorescence; series mostly up to 154 µM;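 note: nucleotide exchange releases bodipy-GDP from Rap1 and this lowers its fluorescence; % is set by controls: 0 for no effect and ±100 for the full control effect; nearly all actives have a fitted effect of over 65% in size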
Sequence of Rap guanine nucleotide exchange factor 4 (Homo sapiens) (Q8WZA2 whole entry, looked up): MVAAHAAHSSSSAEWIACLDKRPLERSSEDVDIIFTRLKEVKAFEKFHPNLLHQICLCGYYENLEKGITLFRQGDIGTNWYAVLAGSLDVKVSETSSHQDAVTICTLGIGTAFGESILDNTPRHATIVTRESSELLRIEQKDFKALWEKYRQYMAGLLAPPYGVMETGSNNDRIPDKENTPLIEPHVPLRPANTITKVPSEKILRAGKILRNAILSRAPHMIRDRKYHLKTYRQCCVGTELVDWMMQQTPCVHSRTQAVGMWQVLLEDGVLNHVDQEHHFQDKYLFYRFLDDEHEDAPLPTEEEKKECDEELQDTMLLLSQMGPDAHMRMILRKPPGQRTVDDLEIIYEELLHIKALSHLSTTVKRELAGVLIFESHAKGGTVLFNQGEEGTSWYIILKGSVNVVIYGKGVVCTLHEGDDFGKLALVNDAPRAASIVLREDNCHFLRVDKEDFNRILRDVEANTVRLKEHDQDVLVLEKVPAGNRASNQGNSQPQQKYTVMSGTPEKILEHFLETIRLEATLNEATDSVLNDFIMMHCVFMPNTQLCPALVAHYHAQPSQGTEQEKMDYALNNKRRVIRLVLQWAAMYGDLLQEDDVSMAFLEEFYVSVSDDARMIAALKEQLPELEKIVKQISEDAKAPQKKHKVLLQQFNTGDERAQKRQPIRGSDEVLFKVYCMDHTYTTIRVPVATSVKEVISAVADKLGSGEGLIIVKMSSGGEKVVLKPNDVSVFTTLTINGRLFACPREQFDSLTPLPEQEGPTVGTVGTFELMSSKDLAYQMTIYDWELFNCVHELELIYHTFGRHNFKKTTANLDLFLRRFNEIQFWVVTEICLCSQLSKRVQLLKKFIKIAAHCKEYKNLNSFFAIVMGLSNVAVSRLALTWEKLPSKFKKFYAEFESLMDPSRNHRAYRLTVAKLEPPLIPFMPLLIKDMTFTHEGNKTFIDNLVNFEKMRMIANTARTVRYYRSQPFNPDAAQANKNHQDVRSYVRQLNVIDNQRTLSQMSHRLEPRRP

[7] = target: Rap guanine nucleotide exchange factor 4 (Homo sapiens) (UniProt Q8WZA2); test: Confirmatory qHTS for antagonist of cAMP-regulated guanine nucleotide exchange factor 4 (EPAC2) (AID 1645885); settings: EPAC2 Rap1B-BODIPY-GDP exchange fluorescence, biochemical; series mostly up to 114 µM; note: nearly all actives have a fitted effect of over 25% in size; for activity change, negative = inhibition: % is set by controls: 0 for no effect and ±100 for the full control effect
[8] = target: Glucocorticoid receptor (Homo sapiens) (UniProt P04150); test: GR-GFP Redistribution (AID 450;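 active = compounds whose dose series gives a full or clear partial fitted curve of increased nuclear translocation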; note: potency is the fitted concentration of half-maximal effect); settings: U2OS GR-GFP nuclear translocation, laser cytometry, 2 h
Sequence of Glucocorticoid receptor (Homo sapiens) (P04150 whole entry, looked up, the tested form may be a part): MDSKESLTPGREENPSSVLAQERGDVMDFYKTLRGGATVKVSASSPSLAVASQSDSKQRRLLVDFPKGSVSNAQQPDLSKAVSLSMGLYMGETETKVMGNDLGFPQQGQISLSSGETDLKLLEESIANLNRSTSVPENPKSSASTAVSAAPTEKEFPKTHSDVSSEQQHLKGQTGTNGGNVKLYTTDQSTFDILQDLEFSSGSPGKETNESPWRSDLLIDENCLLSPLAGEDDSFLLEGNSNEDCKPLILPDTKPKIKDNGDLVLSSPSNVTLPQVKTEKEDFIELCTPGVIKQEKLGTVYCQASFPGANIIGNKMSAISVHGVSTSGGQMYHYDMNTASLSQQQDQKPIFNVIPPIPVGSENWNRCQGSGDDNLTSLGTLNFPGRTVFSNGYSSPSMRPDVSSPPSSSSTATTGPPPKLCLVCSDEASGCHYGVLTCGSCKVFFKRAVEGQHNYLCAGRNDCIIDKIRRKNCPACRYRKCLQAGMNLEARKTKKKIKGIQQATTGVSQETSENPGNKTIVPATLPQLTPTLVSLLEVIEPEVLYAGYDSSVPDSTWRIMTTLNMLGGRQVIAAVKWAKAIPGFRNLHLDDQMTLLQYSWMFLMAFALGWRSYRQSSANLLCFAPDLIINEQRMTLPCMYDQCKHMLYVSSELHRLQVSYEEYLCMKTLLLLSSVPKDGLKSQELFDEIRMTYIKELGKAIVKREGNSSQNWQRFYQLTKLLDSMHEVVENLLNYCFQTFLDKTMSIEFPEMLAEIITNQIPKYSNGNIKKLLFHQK

[9] = target: Glucocorticoid receptor (Homo sapiens) (UniProt P04150); test: GR-EFC Redistribution (AID 451; calls by dose curve; note: potency is the fitted concentration of half-maximal effect); settings: CHO-K1 GR-EFC translocation, beta-gal luminescence, 2 h
Summary of the method: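 CHO-K1 cells expressing nuclear EA and GR-ED fragments of b-gal; compounds titrated up to 46 uM final, 2 h at 37 C. GR nuclear translocation read as complemented b-gal luminescence after 1 h RT detection.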

[10] = target: 3',5'-cyclic-AMP phosphodiesterase 4B (Homo sapiens) (UniProt Q07343); test: qHTS Assay for Inhibitors of PDE-IV (AID 607; active = well fitted activation curve with a large enough effect in the main read-out, with a control signal flat, not every such curve was filed as active; note: % of control where 0% means no effect); settings: HEK293 ACTOne CNG channel cells, membrane potential fluorescence; series mostly up to 22.9 µM
Sequence of 3',5'-cyclic-AMP phosphodiesterase 4B (Homo sapiens) (Q07343 whole entry, looked up): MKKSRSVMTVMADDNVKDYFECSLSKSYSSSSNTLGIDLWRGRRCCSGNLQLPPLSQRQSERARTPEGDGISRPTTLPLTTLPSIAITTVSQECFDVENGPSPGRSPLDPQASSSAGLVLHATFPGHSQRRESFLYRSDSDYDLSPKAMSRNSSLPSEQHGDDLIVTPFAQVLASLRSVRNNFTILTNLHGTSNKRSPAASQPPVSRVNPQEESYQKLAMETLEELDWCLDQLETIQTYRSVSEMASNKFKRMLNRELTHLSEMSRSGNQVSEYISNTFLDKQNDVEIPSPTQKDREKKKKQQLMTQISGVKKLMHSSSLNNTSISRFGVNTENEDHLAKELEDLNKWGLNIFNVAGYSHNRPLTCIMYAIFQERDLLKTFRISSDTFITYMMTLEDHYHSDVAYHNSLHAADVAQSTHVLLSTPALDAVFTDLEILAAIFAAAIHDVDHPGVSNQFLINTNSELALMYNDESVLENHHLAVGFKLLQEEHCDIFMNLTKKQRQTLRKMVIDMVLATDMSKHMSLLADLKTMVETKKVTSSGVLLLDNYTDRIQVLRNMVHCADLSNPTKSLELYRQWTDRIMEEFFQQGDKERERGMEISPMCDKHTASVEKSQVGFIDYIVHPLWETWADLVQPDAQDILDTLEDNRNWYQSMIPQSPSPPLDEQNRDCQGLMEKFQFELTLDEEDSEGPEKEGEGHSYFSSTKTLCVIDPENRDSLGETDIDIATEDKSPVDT
Summary of the method: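 The readout is membrane depolarisation from a cAMP-sensing CNG channel, detected with a potential dye at ex 535/em 590. Cells were HEK293-derived (endogenous PDE-IV) at 1000 cells/well, titrated up to 22.9 uM final.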

[11] = target: Cytochrome P450 2C9 (Homo sapiens) (UniProt P11712); test: qHTS Assay for Inhibitors and Substrates of Cytochrome P450 2C9 (AID 883); settings: recombinant CYP2C9, luciferin-H luminescence, 60 min; series mostly up to 57.1 µM; note: % is set by controls: 0 for no effect and ±100 for the full control effect; nearly all actives have a fitted effect of over 60% in size
Sequence of Cytochrome P450 2C9 (Homo sapiens) (P11712 whole entry, looked up): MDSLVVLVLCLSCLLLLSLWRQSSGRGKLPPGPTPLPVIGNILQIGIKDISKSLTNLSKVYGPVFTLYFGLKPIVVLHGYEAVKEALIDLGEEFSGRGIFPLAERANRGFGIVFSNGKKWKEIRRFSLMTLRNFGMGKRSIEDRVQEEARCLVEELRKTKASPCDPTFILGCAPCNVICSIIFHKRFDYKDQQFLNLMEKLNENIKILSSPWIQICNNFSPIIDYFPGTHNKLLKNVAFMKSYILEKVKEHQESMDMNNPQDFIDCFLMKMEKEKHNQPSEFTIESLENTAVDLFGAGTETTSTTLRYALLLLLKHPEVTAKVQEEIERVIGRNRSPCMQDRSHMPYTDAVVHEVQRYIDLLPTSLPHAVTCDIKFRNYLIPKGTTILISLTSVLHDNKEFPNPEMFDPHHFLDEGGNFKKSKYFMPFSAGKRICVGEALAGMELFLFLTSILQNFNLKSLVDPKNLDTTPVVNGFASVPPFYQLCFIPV
Summary of the method: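 10nM CYP2C9 + 100uM Luciferin-H (=KM), 25mM KPO4; cpd 10 min 37C; NADPH regen, 60 min 37C; stop/detect with P450 Glo-Buffer 20 min; luminescence. Norm. to 57uM sulphaphenazole as full inhibition.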

[12] = target: Cytochrome P450 2D6 (Homo sapiens) (UniProt P10635); test: qHTS Assay for Inhibitors and Substrates of Cytochrome P450 2D6 (AID 891); settings: recombinant CYP2D6, luciferin-ME EGE luminescence; series mostly up to 57.1 µM;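 note: luciferin methyl ether substrate demethylated by CYP2D6 with NADPH regeneration; % is set by controls: 0 for no effect and ±100 for the full control effect; nearly all actives have a fitted effect of over 60% in size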
Summary of the method: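 Human CYP2D6 (5 nM) with 30 uM Luciferin-ME EGE (at Km) in 100 mM KPO4, compound preincubated 10 min, then NADPH regeneration system for 60 min at room temperature. Luciferin read by luminescence; normalized to 1.43 uM quinidine.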

[13] = target: Cytochrome P450 2C19 (Homo sapiens) (UniProt P33261); test: qHTS Assay for Inhibitors and Substrates of Cytochrome P450 2C19 (AID 899); settings: recombinant CYP2C19, luciferin-H EGE luminescence; series mostly up to 57.1 µM; note: % is set by controls: 0 for no effect and ±100 for the full control effect; nearly all actives have a fitted effect of over 60% in size
Summary of the method: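 Luminescent read-out of luciferin formed from Luciferin-H EGE (10uM, equal to KM). Enzyme 5nM in 50mM KPO4; compound added, 10 min at 37C, then NADPH regenerating system for 60 min at 37C. Full inhibition defined by 57uM ketoconazole.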

[14] = target: Rap guanine nucleotide exchange factor 3 (Homo sapiens) (UniProt O95398); test: Counterscreen qHTS for antagonist of cAMP-regulated guanine nucleotide exchange factor 3 (EPAC1) (AID 1645888); settings: Rap1B-BODIPY-GDP nucleotide exchange, fluorescence; series mostly up to 154 µM;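 note: fluorescence loss as bound BODIPY-GDP is released from Rap1B; % of control where 0% means no effect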
Summary of the method: (§1)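 Rap1B–BODIPY-GDP (250 nM) with 50 uM GDP; compounds pin-transferred to 9.74 nM–152 uM final (activator) or from 7.32 nM upwards (inhibitor). Fluorescence Ex/Em 480/540 nm read at 5 and 30 min, then after adding cAMP or buffer, at room temperature.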

[15] = Confirmation and Secondary Assay for Modulators of Hemoglobin Beta Chain Splicing at IVS2 654 locus (AID 910); settings: HeLa EGFP-654 splicing reporter, GFP fluorescence, 48 h; series mostly up to 38.3 µM;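 note: HeLa cells stably carrying EGFP split by mutant beta-globin IVS2-654 intron; % of control where 0% means no effect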
Summary of the method: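 HeLa cells stably expressing EGFP interrupted by β-globin IVS2-654 intron, seeded overnight in Opti-MEM/2% FCS, then treated 2 days at 37 °C. Restored splicing read as total peak GFP intensity per well by laser scanning cytometry (488 nm excitation, 500–520 nm emission); 500 nM antisense PNA as control.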

[16] = Confirmation and Secondary Assay for Modulators of Hemoglobin Beta Chain Splicing at IVS2 705 locus (AID 930); settings: HeLa EGFP-705 splicing reporter, GFP fluorescence, 48 h; series mostly up to 38.3 µM;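 note: HeLa cells stably expressing the EGFP-705 splicing reporter; GFP fluorescence per well restored by corrected splicing of the IVS2-705 intron in EGFP; % of control where 0% means no effect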
Summary of the method: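 Per-well GFP, captured at 1 x 8 µm resolution with 488 nm excitation, served as the read-out for HeLa EGFP-705 cells incubated 2 days with test compound versus DMSO.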

[17] = target: Rap guanine nucleotide exchange factor 3 (Homo sapiens) (UniProt O95398); test: Counterscreen qHTS for agonist of cAMP-regulated guanine nucleotide exchange factor 3 (EPAC1) (AID 1645889); settings: EPAC1 Rap1B-BODIPY-GDP exchange, fluorescence; series mostly up to 30.8 µM; note: % of control where 0% means no effect; nearly all actives have a fitted effect of over 40% in size
Summary of the method: as §1

[18] = measured here: cell count channel max response
[19] = measured here: lipid channel max response

O=c1cc(-c2ccc(O)c(O)c2)oc2cc(OC3OC(CO)C(O)C(O)C3O)cc(O)c12 (centres undefined)
active: Potency [4] 7.03 µM
6.89%: max response [2, 18]
inactive: Potency [1] | activity change, negative = inhibition [2] 7.95% | outcome [3] | Potency [5] | Potency [6] | Potency [7]
11.2%: max response [2, 19]

COc1c(-c2ccc(O)c(O)c2)oc2cc(O)cc(O)c2c1=O
-17.7%: max response [2, 19]
inactive: Potency [8] > 46 µM | Potency [9] > 46 µM | Potency [10] | Potency [11] | Potency [1] | Potency [12] | Potency [13] | activity change, negative = inhibition [2] 0.206% | outcome [3] | Potency [5] | Potency [6] | Potency [7] | outcome [14]
-16.5%: max response [2, 18]

COc1ccc(-c2cc(=O)c3c(OC)c(OC)c(OC)c(OC)c3o2)cc1
inactive: Potency [15] | outcome [16] | activity change, negative = inhibition [2] -5.75% | Potency [4] | Potency [5] | activity change, negative = inhibition [14] -8.95% [at 30.8 µM] | outcome [17]
-19.4%: max response [2, 18]
-24.9%: max response [2, 19]
active: Potency [1] 12.6 µM
